The list is not random: actives were taken first. Their share in the collection is about 18%.
IL1B secr inh = inflammasome signaling inhibition, IL-1 beta readout | THP-1 LPS/ATP IL-1B secretion, AlphaLISA, 16 h; active compounds read low | activity change, % at 57.5 µM | hit rate 4.7% among 360,000 | AID 743279; in the data active = activity change below about -50%; inconclusive = mostly about -30% to -49%
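THP-1 cells pretreated 1 hr with compounds (up to 57.5 uM final), then stimulated with LPS (250 ng/mL final) plus ATP (1.25 mM final); secreted IL-1B measured by AlphaLISA after 16 hr, decreased signal indicating inhibition.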
TGFb inhibitor = inhibitors of TGF-b signaling; HepG2 CAGA-GFP TGF-b/SMAD3 reporter, GFP fluorescence, 18 h; TGF-beta stimulated, 500 pg/mL final; Potency, µM (titrated, usually from 46.1 µM), most hits filed as inhibitors; hit rate 1.2% among 410,000; note: nearly all actives have a fitted effect of over 65% in size
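HEPG2 CAGA-GFP, 1000 cells/well; 2 h settle, 37 C; cpd via pin tool; TGF-b 500 pg/mL final; 18 h, 37 C; GFP imaging ex488/em500-530; %Activity normalised to -TGF-b and +DMSO controls; CRC fit, curve class.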
DT40 TDP1 no CPT = qHTS for Inhibitors of human tyrosyl-DNA phosphodiesterase 1 (TDP1): qHTS in cells in absence of CPT | DT40 Tdp1-/- hTDP1 cells, no CPT, ATP luminescence, 48 h | hit rate 15% among 420,000 | Potency, µM (top dose mostly 46.2 µM), actives largely listed as inhibitors; note: nearly all actives have a fitted effect of over 55% in size
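DT40 Tdp1-/-;hTDP1 cells, no CPT (DMSO vehicle only), 400 cells/well; compounds pin-transferred; ≥48 hr, 37 °C; CellTiter-Glo 30 min RT dark, luminescence read.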
TDP1 inh = blocks human tyrosyl-DNA phosphodiesterase 1; Q9NUW8; recombinant TDP1, AlphaScreen DNA substrate cleavage; Potency, µM (top dose mostly 130 µM), usual class: inhibitors; hit rate 0.28% among 350,000; note: nearly all actives have a fitted effect of over 40% in size
Target sequence (Q9NUW8 whole entry, looked up): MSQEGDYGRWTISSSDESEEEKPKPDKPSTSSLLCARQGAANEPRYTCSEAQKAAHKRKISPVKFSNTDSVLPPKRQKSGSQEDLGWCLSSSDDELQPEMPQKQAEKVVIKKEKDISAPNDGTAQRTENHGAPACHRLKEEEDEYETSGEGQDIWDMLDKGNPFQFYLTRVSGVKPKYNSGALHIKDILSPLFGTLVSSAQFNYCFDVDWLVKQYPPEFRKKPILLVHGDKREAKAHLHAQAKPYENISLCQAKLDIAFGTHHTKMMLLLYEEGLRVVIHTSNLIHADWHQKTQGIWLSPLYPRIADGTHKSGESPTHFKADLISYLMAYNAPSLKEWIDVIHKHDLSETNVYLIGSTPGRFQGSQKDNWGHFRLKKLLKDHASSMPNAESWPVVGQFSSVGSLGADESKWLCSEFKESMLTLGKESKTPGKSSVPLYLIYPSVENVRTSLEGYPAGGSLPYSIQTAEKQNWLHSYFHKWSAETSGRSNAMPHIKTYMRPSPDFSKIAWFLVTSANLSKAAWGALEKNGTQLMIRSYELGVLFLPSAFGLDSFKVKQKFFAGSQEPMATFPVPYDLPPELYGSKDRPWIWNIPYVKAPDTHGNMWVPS
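E. coli-derived human Tdp1, 1 nM final. Cpd preinc 15 min RT; substrate 15 nM final, 5 min RT; AS bead mix 10 ug/ml final, 10 min RT. Signal loss = tyrosine-FITC cleavage. No-enzyme wells = max signal.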
TDP1 cell CPT = DT40-hTDP1 cell growth loss with CPT. chicken DT40 Tdp1-/-;hTDP1 cells + 20 nM CPT, ATP luminescence, 48 h. Potency, µM (top dose mostly 46.2 µM), usual class: inhibitors. hit rate 12% among 420,000; note: nearly all actives have a fitted effect of over 55% in size
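Chicken DT40 Tdp1-/- cells stably complemented with human TDP1 were seeded at 400 cells/well in medium containing 20 nM camptothecin, exposed to pin-transferred compounds, and grown at 37 °C for at least 48 hr. Viability was read as ATP luminescence.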
HepG2 viability = HepG2 cytotoxicity, counter-screen for TGF-b inhibitors; HepG2 CAGA-GFP viability, ATP luminescence, 18 h; Potency, µM (series often up to 46.1 µM), usual class: cytotoxic; hit rate 0.76% among 410,000; AID 588856
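CellTiter-Glo luminescence gave cytotoxicity after 18 hours at 37 degrees C. The cells were HepG2 CAGA-GFP in 1% FBS DMEM, stimulated with 500 pg/mL TGF-beta after compound addition. %Activity was normalised to no-cell wells (complete cell-killing) and DMSO (no toxicity), and curves were fitted and classified.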
Hits are given with their value; n = inactive; u = inconclusive; x = no result given; [ ] = dose if it differs, or a comment. Unless noted, calls come from the whole dose curve; as a rule, active = well fitted curve in the direction sought with a large enough effect; inconclusive = small, poorly fitted or top-dose-only effect, or another doubt; inactive = no such curve, though single readings can be large; an effect the other way counts as inactive or inconclusive.

SMILES | IL1B secr inh | TGFb inhibitor | DT40 TDP1 no CPT | TDP1 inh | TDP1 cell CPT | HepG2 viability
CC(C)Nc1nc(C#N)nc(Nc2ccccc2)n1 | x | x | x | n | x | x
COc1cc(CNCCSc2nnnn2C)cc(Br)c1OCc1ccc(F)cc1 | -50 | n | 26µM | n | u | n
CC(C(=O)OCC(=O)c1ccc([N+](=O)[O-])cc1)N1C(=O)C2C3C=CC(C3)C2C1=O (stereo not drawn) | -55.8 | n | u | n | 16.4µM | n
O=[N+]([O-])c1cc(C(F)(F)F)cc([N+](=O)[O-])c1NN=C1CCCCC1 | n | u | 23µM | n | u | n
CCN(CC)C(=O)N1c2ccccc2CC(N(CC)CC)c2ccccc21 (stereo not drawn) | n | n | 5.8µM | n | 7.3µM | n
O=C(N1CCN(c2ccccc2)CC1)C12CC3CC(CC(C3)C1)C2 | n | n | u | n | n | n
O=C(NCCn1cccn1)C1CCC(=O)N(CCc2ccccc2)C1 (stereo not drawn) | n | n | n | n | n | n
COC(=O)c1ccc(OCCOc2ccc(C(=O)OC)cc2)cc1 | n | n | n | n | n | n
COc1ccc(NC(=O)C2=C(C)Nc3c(C(=O)Nc4ccc(C)cc4)cnn3C2c2cccc(Cl)c2)cc1 (stereo not drawn) | x | n | n | n | u | n
O=C(Nc1ccccn1)c1ccc(Cl)c(S(=O)(=O)N2CCOCC2)c1 | n | n | n | n | n | n
Cc1cc(OC(C)C(=O)N2CCC(c3nc4ccccc4o3)CC2)ccc1Cl (stereo not drawn) | x | n | 14.6µM | n | 23.1µM | n
CCN1CCN(C(c2ccccc2Cl)c2c(O)cc(C)n(CCOC)c2=O)CC1 (stereo not drawn) | x | n | n | n | n | n
O=C(Nc1ccc(Br)cc1)c1cc([N+](=O)[O-])cc([N+](=O)[O-])c1 | -101 | n | u | x | 4.6µM | n
C/C(=N\Nc1cccc(Cl)c1)c1ccc(-n2ccnc2)cc1 | u | n | 16µM | n | u | n
O=C(CNc1ccccc1)N/N=C/c1cn(-c2ccccc2)nc1-c1ccccc1 | n | n | n | n | n | n
Cc1nc(C(=O)NC2CCCCC2)sc1C1(C)CC(c2cccc([N+](=O)[O-])c2)=NO1 (stereo not drawn) | n | u | 23.1µM | n | u | n
COCc1c(C(=O)Nc2ccc3nc(N4CCOCC4)sc3c2)oc2ccccc12 | n | n | u | n | 14.6µM | n
CC(C)(C)c1cc(CN2CCN(CCO)CC2)cc(C(C)(C)C)c1O | n | u | 20.6µM | n | 13µM | n
CCOC(=O)c1cnc(NCc2ccc(OC)cc2OC)c2ccccc12 | x | u | u | n | u | n
COc1cccc(-c2csc(N3CCN(C(=S)Nc4ccc(Cl)cc4)CC3)n2)c1 | -81.7 | u | u | n | u | n
COc1ccc(NC2CCCN(C(=O)CCc3scnc3C)C2)cc1 (stereo not drawn) | n | n | n | n | n | n
O=[N+]([O-])c1ccc(O/N=[N+](\[O-])N2CCN(c3ncccn3)CC2)c([N+](=O)[O-])c1 | x | 10µM | x | x | x | n
C/C=C/c1ccc(OCCCCOc2ccc(OC)cc2)c(OC)c1 | n | n | n | n | n | n
C=CCC[C@H](Cc1ccc(F)cc1)C(=O)OC[C@@H](C)NC(=O)[C@H](CC=C)CC(=O)N(CCO)Cc1ccccc1 | n | u | 18µM | n | 15µM | n
Cc1cc(NCCCn2ccnc2)n2nc(C)c(-c3ccc(Cl)cc3)c2n1 | -60 | n | 15µM | n | 16µM | n
Cn1cc(S(=O)(=O)N2CCCC2)cc1C(=O)Nc1ccc(C(F)(F)F)cc1 | x | u | u | x | 29.1µM | n
COc1cccc(NC(=S)N2CCN(C)CC2)c1 | n | n | n | x | n | n
CCCCCCCC1=Cc2ccccc2C(C(C(=O)OC)C(=O)OC)N1C(=O)OC (stereo not drawn) | x | x | x | n[12.3 µM] | x | x
O=C(O)c1ccc(/C=C/c2nc3ccccc3c(=O)[nH]2)cc1 | n | n | n | x | n | n
Cc1ccc(-c2nc(C(=O)NCc3ccc(Cl)cc3)c3n2CCCCC3)cc1 | x | u | x | n | x | n
